RORg inh = inhibitors of mouse ROR gamma transcriptional activity; P51450; Drosophila S2 Gal4-RORgamma UAS-luciferase reporter, 20 h; Potency, µM (top dose mostly 53.6 µM), for the others: at the top dose activity change, negative = inhibition, most hits filed as inhibitors; hit rate 5.4% among 310,000; AID 2551; note: potency is the fitted concentration of half-maximal effect; % is set by controls: 0 for no effect and ±100 for the full control effect; nearly all actives have a fitted effect of over 60% in size
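Schneider cells (Drosophila), stable Gal4 DBD–ROR gamma + UAS-luc; 1 hr cmpd preincubation; Cu2+ induction 700 uM final; 20 hr ambient; luminescence.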
MBNL1 CUG block = MBNL1-poly(CUG) RNA binding inhibition; hit rate 0.036% among 280,000; TR-FRET MBNL1-His/biotin-(CUG)12 binding, 665/545 ratio; Q9NR56; AID 2675; Potency, µM (top dose mostly 57.5 µM), for inactives: at the top dose activity change, negative = inhibition, most hits filed as inhibitors; active = well fitted inhibition curve with a large enough effect in the signal ratio, with a control signal flat, not every such curve was filed as active; inconclusive = small, poorly fitted or top-dose-only effect, or effect the other way, or a change in a side signal; inactive = no such curve, though single readings can be large or run the other way; the % refers to the signal ratio; note: potency is the fitted concentration of half-maximal effect; % is set by controls: 0 for no effect and ±100 for the full control effect
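TR-FRET between His-tagged MBNL1 and biotin-(CUG)12 RNA, detected with Tb anti-His antibody (0.055 ng/ul) and streptavidin-XL665 (5 nM), 60 min at room temperature. Compounds titrated 92 nM to 58 uM; 665/545 nm ratio normalized to buffer and complex controls.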
CtBP-E1A blk = inhibitors of CtBP/E1A interaction. hit rate 0.49% among 340,000. AlphaScreen GST-E1A/His-CtBP binding, 1536-well; stronger effect = lower value. activity change, % (test concentration not listed); in the data active = activity change below about -65%; inconclusive = mostly about -30% to -63%; note: % is set by controls: 0 for no effect and ±100 for the full control effect
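Homogeneous bead-based format: GST-tagged E1A captured on glutathione donor beads, His-tagged CtBP on nickel acceptor beads; compounds precede bead addition by 2 h at 37 °C.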
VP16 counter = inhibits Gal4-VP16 luciferase reporter, ROR gamma counter-screen; hit rate 3.5% among 310,000; AID 2546; Drosophila S2 Gal4-VP16 UAS-luciferase, luminescence, 20 h; Potency, µM (highest dose often 53.6 µM), inactives show at the highest dose activity, negative = inhibition, hits mostly inhibitors;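 note: Gal4-VP16 expression switched on by copper sulfate through the metallothionein promoter; potency is the fitted concentration of half-maximal effect; % is set by controls: 0 for no effect and ±100 for the full control effect; nearly all actives have a fitted effect of over 50% in size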
CBFb RUNX1 block = inhibitors of human CBF-beta and RUNX1 interaction | AlphaScreen CBFb-His/RUNX1-biotin binding, biochemical | 230,000 tested, under 10 active | Potency, µM (highest dose often 59.8 µM), for inactives: top-dose activity, negative = inhibition, most hits filed as inhibitors | AID 1477; note: % of control where 0% means no effect
Target sequence (Q01196 whole entry, looked up): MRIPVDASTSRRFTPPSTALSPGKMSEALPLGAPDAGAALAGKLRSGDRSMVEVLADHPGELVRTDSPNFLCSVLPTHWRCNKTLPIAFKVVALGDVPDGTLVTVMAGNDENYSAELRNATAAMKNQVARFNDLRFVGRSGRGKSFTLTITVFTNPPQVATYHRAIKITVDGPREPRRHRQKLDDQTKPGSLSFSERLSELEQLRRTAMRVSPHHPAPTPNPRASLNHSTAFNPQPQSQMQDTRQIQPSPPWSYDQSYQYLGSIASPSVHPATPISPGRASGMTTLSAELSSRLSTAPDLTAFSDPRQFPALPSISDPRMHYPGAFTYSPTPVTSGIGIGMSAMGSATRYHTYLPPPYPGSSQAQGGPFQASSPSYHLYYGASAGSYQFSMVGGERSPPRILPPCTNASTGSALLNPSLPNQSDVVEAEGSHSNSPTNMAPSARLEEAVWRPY
Target sequence (Q13951 whole entry, looked up): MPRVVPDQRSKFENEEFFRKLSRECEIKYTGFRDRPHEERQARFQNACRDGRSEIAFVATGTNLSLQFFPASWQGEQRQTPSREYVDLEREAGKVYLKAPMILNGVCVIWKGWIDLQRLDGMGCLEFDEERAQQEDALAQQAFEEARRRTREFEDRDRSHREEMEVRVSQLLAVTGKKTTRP
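Compounds were screened at multiple concentrations against a preformed CBF-beta(His)/RUNX1(biotin) complex (30 nM of each) for 15 min at room temperature, followed by 90 min with nickel and streptavidin beads and AlphaScreen reading.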
Six1-Eya2 inh = blocks human Six1 binding to Eya2; hit rate 0.56% among 360,000; activity change, % (concentration not given with the values); Q15475+O00167; AlphaScreen GST-Six1/His-Eya2 binding, biochemical; stronger effect = lower value; AID 651725; in the data active = activity change below about -65%; inconclusive = mostly about -30% to -63%; note: % is set by controls: 0 for no effect and ±100 for the full control effect
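AlphaScreen with GST-Six1 and His-Eya2 (5X mix: 250 nM and 500 nM), glutathione donor and nickel acceptor beads; buffer 50 mM Tris pH 8.0, 300 mM NaCl, 1 mM TCEP; 1 h at 37 C in the dark.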
Active calls of the source: *; ? = inconclusive; . = no result shown; [ ] = dose if it differs, or a comment. Hits are enriched below; roughly 5.5% of the tested compounds scored in any of these assays. Unless noted, calls come from the whole dose curve; as a rule, active = well fitted curve in the direction sought with a large enough effect; inconclusive = small, poorly fitted or top-dose-only effect, or another doubt; inactive = no such curve, though single readings can be large; an effect the other way counts as inactive or inconclusive.

SMILES	RORg inh	MBNL1 CUG block	CtBP-E1A blk	VP16 counter	CBFb RUNX1 block	Six1-Eya2 inh
Cc1ccc(C(=O)Nc2ccsc2C(=O)O)cc1	11µM*	-15%	.	?	.	-24
O=C(N/N=C/c1ccccc1F)C(=O)N1CCCCCC1	-2%	1%	4	-16%	.	-1
O=C(COc1ccc(Cl)cc1)N1CCN(C(=O)c2cccs2)CC1	7.1µM*	5%	-18	18µM*	4%	8
CC(C)Oc1ccc(C(=O)Nc2ccc(N3CCN(C(=O)c4ccco4)CC3)cc2)cc1	?	-14%	-2	21%	.	-8
COc1ccc2c(Cl)c(C(=O)N/N=C/c3ccc4c(c3)OCO4)sc2c1	1.1µM*	-3%	-2	0%	5%	0
O=C(NC1CCCCC1)C(c1ccc(C(F)(F)F)cc1)n1c(=O)c(-c2ccco2)nc2ccccc21 (configuration not stated)	.	.	0	.	.	1
COc1ccccc1NC(=O)NCc1ccco1	1%	-4%	-4	-10%	-6%	0
CCCCCCCCCCOC(=O)Cn1c(COc2ccccc2)[n+](C)c2ccccc21	?	-5%	.	?	.	5
Cc1cccc(-c2ocnc2C(=O)Nc2ccccc2NC(=O)c2ccccn2)c1	0.56µM*	5%	-2	8.9µM*	.	-1
Cc1[nH]n2c(=O)c(C#N)c(-c3ccccc3)nc2c1-c1ccccc1	23%	5%	1	-17%	-3%	-3
COC(=O)c1ccc(N)c(N=CC2=C(O)CC(C)(C)CC2=O)c1	13µM*	?	-3	?	-7%	-5
COc1cc2c(cc1OC)C(c1ccc(-c3ccccc3Cl)o1)=NCC2	11µM*	?	27	11µM*	-13%	?
Cc1nc(SC(C)C(=O)NCC2CCCO2)c2cc(-c3ccccc3)sc2n1 (configuration not stated)	.	.	-1	.	.	-3
Nc1ccc(Cc2ccc(N)c(O)c2)cc1O	-27%	19%	-3	2%	-18%	-5
Cc1ccc(-c2nnnn2C2C/C(=N\NC(N)=S)C3OCC2O3)cc1 (configuration not stated)	10µM*	0%	1	?	-7%	-1
N#Cc1c(N)nc(SC2CCCCC2=O)c(C#N)c1-c1ccco1 (configuration not stated)	.	.	?	.	.	-66*
COCCNC(=O)C1CCCN(Cc2cccc(C#N)c2)CC1 (configuration not stated)	.	.	1	.	.	-1
COc1cc2cc(CCO)oc(=O)c2cc1OC	.	.	-2	.	.	-2
Fc1ccccc1CNC(=S)NC1CCCCC1	5µM*	-2%	2	7.9µM*	.	3
CCN(c1ccccc1)S(=O)(=O)c1ccc(NC(=S)NC(=O)c2ccc(Br)o2)cc1	4.5µM*	-2%	-12	16µM*	-16%	-21
Cc1cc(C(=O)N=Nc2c(O)n(C(C)C)c3ccccc23)n[nH]1	11µM*	?	2	?	7%	-18
O=C(NNC(=O)c1ccccc1Cl)c1cccs1	-38%	-10%	0	?	?	1
COc1cccc(CN(C)C(=S)Nc2ccc(C)c(C)c2)c1	11µM*	1%	-7	20%[10 µM]	0%	3
Cc1ccnc(NC(=O)c2sc3cc(Cl)ccc3c2Cl)c1	2µM*	?	4	?	2%	2
